Holding throughout (design): species or system human, MV4-11 + K-562 + COLO205 + SK-N-BE2 + OVCAR-8
The test system of one test is CLK4. The conditions noted are these: read-out: apparent Kd, compound concentrations: 100 nM and 1000 nM (sheet 'Samples'), n = 1.
A further test concerns CSNK2A2. The conditions noted are these: read-out: apparent Kd; compound concentrations: 100 nM and 1000 nM (sheet 'Samples'), CATDS: 0.28231341025767498; n = 1.
In another test the test system is PDXK. The conditions noted are these: read-out: apparent Kd, compound concentrations: 100 nM and 1000 nM (sheet 'Samples'), n = 1.
Another test deals with COX5A. Particulars: read-out: apparent Kd; compound concentrations: 100 nM and 1000 nM (sheet 'Samples'), CATDS: 0.15625736744525701; n = 1.
The subject of another test is DDR1. Particulars: read-out: apparent Kd, compound concentrations: 100 nM and 1000 nM (sheet 'Samples'), n = 1.
In another test the test system is DDR2. The conditions noted are these: read-out: apparent Kd; compound concentrations: 100 nM and 1000 nM (sheet 'Samples'), CATDS: 0.115124869581512; n = 1.
Another test relates to FLT3. Particulars: read-out: apparent Kd, compound concentrations: 100 nM and 1000 nM (sheet 'Samples'), n = 1.
A further test deals with NNT. The conditions noted are these: read-out: apparent Kd; compound concentrations: 100 nM and 1000 nM (sheet 'Samples'), CATDS: 0.115819369976432; n = 1.
The subject of another test is RET. Particulars: read-out: apparent Kd; compound concentrations: 100 nM and 1000 nM (sheet 'Samples'), CATDS: 0.12937404694589899; n = 1.
In a further test the test system is ZAK. Particulars: read-out: apparent Kd; compound concentrations: 100 nM and 1000 nM (sheet 'Samples'), CATDS: 8.61130704510496E-2; n = 1.
A further test concerns CSNK1D. The conditions noted are these: read-out: apparent Kd, n = 1.
The subject of the next test is CSNK1E. Particulars: read-out: apparent Kd, n = 1.
In another test the test system is MAPK14. The conditions noted are these: read-out: apparent Kd, n = 1.
The subject of another test is MAPKAPK2. Particulars: read-out: apparent Kd, n = 1.
A further test has as its system CLK1. The conditions noted are these: read-out: apparent Kd; compound concentrations: 100 nM and 1000 nM (sheet 'Samples'), CATDS: 0.27992821641946602; n = 1.
Another test concerns FER. The conditions noted are these: read-out: apparent Kd; compound concentrations: 100 nM and 1000 nM (sheet 'Samples'), CATDS: 0.14947425083021301; n = 1.
For a further test, the system named is IGF1R. The conditions noted are these: read-out: apparent Kd; compound concentrations: 100 nM and 1000 nM (sheet 'Samples'), CATDS: 0.12946189122978499; n = 1.
The subject of another test is INSR. Particulars: read-out: apparent Kd; compound concentrations: 100 nM and 1000 nM (sheet 'Samples'), CATDS: 0.154401741124819; n = 1.
The next test concerns PLK1. Particulars: read-out: apparent Kd, compound concentrations: 100 nM and 1000 nM (sheet 'Samples'), n = 1.
The test system of another test is CSNK1A1. The conditions noted are these: read-out: apparent Kd, compound concentrations: 100 nM and 1000 nM (sheet 'Samples'), n = 1.
Another test has as its system MAP2K1. Particulars: read-out: apparent Kd; compound concentrations: 100 nM and 1000 nM (sheet 'Samples'), CATDS: 0.12402883868582899; n = 1.
A further test concerns MAP3K12. Particulars: read-out: apparent Kd; compound concentrations: 100 nM and 1000 nM (sheet 'Samples'), CATDS: 0.14214405219183901; n = 1.
The next test concerns PIK3C2A. The conditions noted are these: read-out: apparent Kd; compound concentrations: 100 nM and 1000 nM (sheet 'Samples'), CATDS: 0.1177028048525; n = 1.
Another test has as its system GAK. Particulars: read-out: apparent Kd; compound concentrations: 100 nM and 1000 nM (sheet 'Samples'), CATDS: 4.3389501889838297E-2; n = 1.
The next test has as its system MAPK10. Particulars: read-out: apparent Kd; compound concentrations: 100 nM and 1000 nM (sheet 'Samples'), CATDS: 7.1886071403025706E-2; n = 1.
Another test concerns MAPK11. Particulars: read-out: apparent Kd; compound concentrations: 100 nM and 1000 nM (sheet 'Samples'), CATDS: 4.3828309846065103E-2; n = 1.
The subject of a further test is MAPK8. The conditions noted are these: read-out: apparent Kd; compound concentrations: 100 nM and 1000 nM (sheet 'Samples'), CATDS: 4.3769759721199501E-2; n = 1.
The next test has as its system MAPK9. The conditions noted are these: read-out: apparent Kd; compound concentrations: 100 nM and 1000 nM (sheet 'Samples'), CATDS: 6.64061265651648E-2; n = 1.
The subject of the next test is NLK. The conditions noted are these: read-out: apparent Kd; compound concentrations: 100 nM and 1000 nM (sheet 'Samples'), CATDS: 0.178729596227966; n = 1.
The subject of another test is PIK3CD. Particulars: read-out: apparent Kd; compound concentrations: 100 nM and 1000 nM (sheet 'Samples'), CATDS: 8.1619991171871006E-2; n = 1.
The next test has as its system PIP4K2C. The conditions noted are these: read-out: apparent Kd; compound concentrations: 100 nM and 1000 nM (sheet 'Samples'), CATDS: 4.0260686940240001E-2; n = 1.
The subject of a further test is RIPK2. Particulars: read-out: apparent Kd; compound concentrations: 100 nM and 1000 nM (sheet 'Samples'), CATDS: 4.98304008841833E-2; n = 1.
Setting [1] is: compound concentrations:100 nM and 1000 nM (sheet 'Samples').

SMILES strings stand for the structures. Read-outs that look alike come from different tables or passages of the source.

Data on 6 compounds can be found in publication PMC11062922 (Nature Chemical Biology, 2023).

For `Nc1ncnc2[nH]c(-c3ccccc3)nc12` [AH5015_KCGS], the potency estimated from few doses in the test with CLK4 (CATDS: 0.40901388179724202) is 1090 nM; with CSNK2A2, 2320 nM; in the test with PDXK (CATDS: 0.33190254365372501), 1610 nM.

Turning to `COC(=O)Nc1nc2cc(Oc3ccc(NC(=O)Nc4cccc(Br)c4)cc3)ccc2[nH]1.Cl` [GW694234A], the potency estimated from few doses in the test with COX5A is 463 nM; with DDR1 (CATDS: 0.25244983438360302) it was 217 nM; in the test on DDR2, 865 nM; in the test with FLT3 (CATDS: 0.12065000979252), 777 nM; with NNT it was 853 nM; in the test with PDXK (CATDS: 0.115099137531036), 865 nM. The potency estimated from few doses is 668 nM with RET and 2040 nM in the test on ZAK.

Consider `NC(=O)Cc1ccccc1Oc1nccc(-c2c(-c3ccc(F)cc3)ncn2C2CCNCC2)n1` [SB-264865], for which the potency estimated from few doses in the test on CSNK1D (setting [1]) is 1300 nM; in the test with CSNK1E (setting [1]) it was 2030 nM; with MAPK14 (setting [1]) it was 418 nM; with MAPKAPK2 (setting [1]), 503 nM.

As to `CNC(=O)c1ncccc1Nc1nc(Nc2cc3c(cc2OC)CCCN3C(=O)CN(C)C)nc2[nH]ccc12` [GSK2220400A], the potency estimated from few doses was 321 nM with CLK1; 504 nM in the test on CLK4 (CATDS: 0.21204627821104199); 1020 nM in the test on FER; 1500 nM with IGF1R; 949 nM in the test with INSR; 1070 nM in the test with PLK1 (CATDS: 0.14661258796571799).

Regarding `CC(C)(C)n1cnc2c(N)ncnc21` [SKF-97359], the potency estimated from few doses with CSNK1A1 (CATDS: 0.118789019342549) was 1870 nM; in the test on CSNK1D (compound concentrations: 100 nM and 1000 nM (sheet 'Samples'), CATDS: 0.12511674231417799) it was 1680 nM; in the test with CSNK1E (compound concentrations: 100 nM and 1000 nM (sheet 'Samples'), CATDS: 0.10783492256042899), 2330 nM; with FLT3 (CATDS: 0.137141810176551), 1410 nM; with MAP2K1 it was 1710 nM; with MAP3K12 it was 1320 nM. The potency estimated from few doses was 1910 nM with PIK3C2A and 1460 nM in the test with PLK1 (CATDS: 0.134584248305568).

On to `CN1CCC(n2cnc(-c3ccc(F)cc3)c2-c2ccnc(NCCO)n2)CC1` [SB-226879], for which the potency estimated from few doses was 91.2 nM with CSNK1A1 (CATDS: 7.9796856628157303E-2); 6.97 nM with CSNK1D (compound concentrations: 100 nM and 1000 nM (sheet 'Samples'), CATDS: 0.29962108595450698); 21.2 nM with CSNK1E (compound concentrations: 100 nM and 1000 nM (sheet 'Samples'), CATDS: 0.149531361707545); 2140 nM in the test with DDR1 (CATDS: 4.0127184299889498E-2); 1240 nM with GAK; 126 nM with MAPK10. In addition, the potency estimated from few doses in the test on MAPK11 was 1170 nM; with MAPK14 (compound concentrations: 100 nM and 1000 nM (sheet 'Samples'), CATDS: 0.120722189423433), 32.5 nM; in the test with MAPK8 it was 1180 nM; in the test on MAPK9, 166 nM; in the test with MAPKAPK2 (compound concentrations: 100 nM and 1000 nM (sheet 'Samples'), CATDS: 0.113562081493031), 37.1 nM; with NLK, 15.4 nM. Further, the values for the potency estimated from few doses in the test with PIK3CD, in the test with PIP4K2C and with RIPK2 were 85.3 nM, 2090 nM and 572 nM, respectively.
